Compound activity: PubChem BioAssay, National Center for Advancing Translational Sciences (NCATS)
Rows were chosen to be rich in hits. Some 11% of all compounds tested hit in one or more screens of this group.
BAZ2B block – qHTS Assay for Inhibitors of BAZ2B. Bromodomain adjacent to zinc finger domain protein 2B (Homo sapiens), Q9UIF8. AlphaScreen BAZ2B-H3K14Ac peptide displacement. Potency, µM (doses to about 114 µM), without a hit: at the top dose activity change, negative = inhibition, most hits filed as inhibitors. actives 4.4% (n = 360,000). AID 504333, 2011; note: % is set by controls: 0 for no effect and ±100 for the full control effect; nearly all actives have a fitted effect of over 60% in size
Target sequence (Q9UIF8 whole entry, looked up, the tested form may be a part): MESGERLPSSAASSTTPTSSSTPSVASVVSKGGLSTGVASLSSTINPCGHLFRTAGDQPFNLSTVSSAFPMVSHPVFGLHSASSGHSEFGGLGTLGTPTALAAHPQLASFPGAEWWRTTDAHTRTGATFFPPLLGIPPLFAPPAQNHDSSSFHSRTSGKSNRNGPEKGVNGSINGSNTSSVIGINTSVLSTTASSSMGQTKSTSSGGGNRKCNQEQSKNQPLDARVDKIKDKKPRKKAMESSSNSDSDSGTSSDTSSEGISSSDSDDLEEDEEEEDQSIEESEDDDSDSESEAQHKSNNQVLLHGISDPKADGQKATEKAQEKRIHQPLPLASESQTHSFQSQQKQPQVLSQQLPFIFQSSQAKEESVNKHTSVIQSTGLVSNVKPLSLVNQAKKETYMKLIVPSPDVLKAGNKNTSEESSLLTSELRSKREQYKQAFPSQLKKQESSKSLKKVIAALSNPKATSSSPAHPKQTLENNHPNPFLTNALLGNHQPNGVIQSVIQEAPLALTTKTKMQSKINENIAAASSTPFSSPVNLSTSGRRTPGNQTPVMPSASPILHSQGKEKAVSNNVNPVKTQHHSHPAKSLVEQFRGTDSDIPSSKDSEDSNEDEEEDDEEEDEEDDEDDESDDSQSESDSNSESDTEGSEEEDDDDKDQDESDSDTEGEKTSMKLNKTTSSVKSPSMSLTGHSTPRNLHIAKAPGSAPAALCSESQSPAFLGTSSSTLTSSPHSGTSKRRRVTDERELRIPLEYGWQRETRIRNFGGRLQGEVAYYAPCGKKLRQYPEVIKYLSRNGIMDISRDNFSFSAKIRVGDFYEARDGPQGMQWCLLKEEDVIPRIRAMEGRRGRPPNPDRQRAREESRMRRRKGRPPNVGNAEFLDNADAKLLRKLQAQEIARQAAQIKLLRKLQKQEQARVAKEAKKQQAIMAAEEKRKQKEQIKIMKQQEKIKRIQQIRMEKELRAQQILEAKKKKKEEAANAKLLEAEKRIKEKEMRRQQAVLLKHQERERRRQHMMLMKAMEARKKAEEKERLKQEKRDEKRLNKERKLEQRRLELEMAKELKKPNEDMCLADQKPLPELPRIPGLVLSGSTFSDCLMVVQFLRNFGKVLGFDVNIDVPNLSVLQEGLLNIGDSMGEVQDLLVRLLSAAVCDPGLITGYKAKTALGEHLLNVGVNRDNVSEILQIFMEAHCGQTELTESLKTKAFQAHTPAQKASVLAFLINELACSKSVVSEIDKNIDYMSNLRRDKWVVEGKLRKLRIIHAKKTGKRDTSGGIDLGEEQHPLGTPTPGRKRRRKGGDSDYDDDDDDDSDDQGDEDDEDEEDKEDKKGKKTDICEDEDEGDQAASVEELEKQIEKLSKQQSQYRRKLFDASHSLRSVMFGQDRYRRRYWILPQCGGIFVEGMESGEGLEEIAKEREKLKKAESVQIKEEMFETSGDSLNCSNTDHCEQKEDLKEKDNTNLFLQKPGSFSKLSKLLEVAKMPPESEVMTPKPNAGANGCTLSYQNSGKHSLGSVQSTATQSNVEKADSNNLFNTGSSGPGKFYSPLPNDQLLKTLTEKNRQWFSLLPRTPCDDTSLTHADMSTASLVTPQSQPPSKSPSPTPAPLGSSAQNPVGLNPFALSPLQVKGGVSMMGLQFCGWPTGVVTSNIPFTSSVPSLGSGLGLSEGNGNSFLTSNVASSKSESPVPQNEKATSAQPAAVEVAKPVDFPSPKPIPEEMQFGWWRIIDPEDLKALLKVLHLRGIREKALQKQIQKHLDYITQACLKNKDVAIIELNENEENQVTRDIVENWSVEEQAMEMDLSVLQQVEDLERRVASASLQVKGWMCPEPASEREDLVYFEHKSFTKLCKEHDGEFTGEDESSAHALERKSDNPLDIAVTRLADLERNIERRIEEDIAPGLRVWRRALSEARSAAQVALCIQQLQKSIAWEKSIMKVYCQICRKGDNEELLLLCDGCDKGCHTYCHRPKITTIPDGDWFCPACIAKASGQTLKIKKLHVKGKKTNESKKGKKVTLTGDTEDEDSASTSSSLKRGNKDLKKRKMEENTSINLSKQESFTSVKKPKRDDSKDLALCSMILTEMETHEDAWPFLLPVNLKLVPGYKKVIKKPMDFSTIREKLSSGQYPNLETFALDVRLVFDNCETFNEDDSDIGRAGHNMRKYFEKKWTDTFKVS
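BAZ2B 50 nM plus b-H3(5-23)K14Ac 50 nM, PBS pH 7.4/0.01% Tween-20, 30 min RT; compound added (max 110 uM), 30 min RT; streptavidin donor/Ni-chelate acceptor beads 10 ug/mL final, 20 min dark; AlphaScreen read.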
L3MBTL1 block – qHTS Assay for the Inhibitors of L3MBTL1. Lethal(3)malignant brain tumor-like protein 1 (Homo sapiens), Q9Y468. AlphaScreen L3MBTL1–H3K9me1 peptide binding. Potency, µM (highest dose often 57.1 µM), for the others: at the top dose activity, negative = inhibition, hits mostly inhibitors. actives 0.66% (n = 230,000); note: % is set by controls: 0 for no effect and ±100 for the full control effect; nearly all actives have a fitted effect of over 60% in size
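Displacement of a biotinylated histone H3(1-15) peptide monomethylated at Lys9 (75 nM) from L3MBTL1 (50 nM) was measured by AlphaScreen after a 30 min room-temperature compound incubation; cefsulodin titration served as intraplate control.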
HP1b binding inh – HTS for Inhibitors of HP1-beta Chromodomain Interactions with Methylated Histone Tails. AID 540317, 2011. Potency, µM (series often up to 114 µM), for the others: at the highest dose activity change, negative = inhibition, usual class: inhibitors. actives 0.56% (n = 390,000). AlphaScreen HP1-beta / biotin-H3K9me3 peptide binding; note: nearly all actives have a fitted effect of over 70% in size
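AlphaScreen: HP1-beta (50 nM) preformed 30 min with biotin-H3(1-18)K9me3 peptide (50 nM) in PBS pH 7.4, 0.01% Tween-20. Compound added for 30 min at RT, then streptavidin donor/nickel chelate acceptor beads (10 ug/mL) for 30 min.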
JMJD2A Tudor inh – qHTS Assay for Inhibitors of JMJD2A-Tudor Domain; AlphaScreen JMJD2A-Tudor / H3K4me3 peptide binding; Potency, µM (series often up to 114 µM), without a hit: at the top dose activity change, negative = inhibition, hits mostly inhibitors; actives 4.4% (n = 390,000); AID 504339, 2011; note: % is set by controls: 0 for no effect and ±100 for the full control effect; nearly all actives have a fitted effect of over 50% in size
G9a inh – qHTS Assay for Inhibitors of Histone Lysine Methyltransferase G9a. Histone-lysine N-methyltransferase EHMT2 (Homo sapiens), Q96KQ7. G9a H3K9 monomethylation, AlphaScreen, 2 h. Potency, µM (doses to about 102 µM), for the others: at the highest dose activity, negative = inhibition, most hits filed as inhibitors. actives 8.8% (n = 350,000). AID 504332, 2011; note: % is set by controls: 0 for no effect and ±100 for the full control effect; nearly all actives have a fitted effect of over 75% in size
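Readings reflect AlphaScreen signal from monomethyl-H3K9 antibody detection. HMT at 20 nM; substrate b-H3K9 500 nM; cofactor SAM 20 uM; 2 h RT reaction; compounds tested as titrations in qHTS with 15 min preincubation.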
Starred values were filed as active, the others as inactive; ? = inconclusive; / = no result given; ! = not active in a repeat; [ ] = another dose, or the depositor's remark. Calls come from the whole dose curve; as a rule, active = well fitted inhibition curve with a large enough effect; inconclusive = small, poorly fitted or top-dose-only effect; inactive = no such curve, though single readings can be large or run the other way. Potency is the fitted concentration of half-maximal effect.

SMILES	BAZ2B block	L3MBTL1 block	HP1b binding inh	JMJD2A Tudor inh	G9a inh
COc1ccccc1OCC(=O)N1CCN(C(=O)COc2ccccc2OC)CC1	-13.6%	/	27.9%	-20.1%	39.8µM*
C#CCOCCOCCOCCNc1nc(N2CCN(C(=O)CCCCCCCCCCNC(=O)[C@H]([C@@H](C)CC)n3cc(CCCCN=C(N)N)nn3)CC2)nc(N2CCN(C(=O)CCCCCCCCCCNC(=O)[C@H](CCCCN)n3cc(C[C@@H](C)CC)nn3)CC2)n1	50.1µM*	-12.7%	/	/	16.2%[2.33 µM]
CN1CCN(C(=O)c2ccc3c(=O)n(Cc4ccc(Cl)cc4)c(=S)[nH]c3c2)CC1	-20.0%	2.7%	24.9%	-32.5%	44.7µM*
O=C(NCc1ccco1)C1CCN(c2nc3ccccc3n2Cc2ccc(F)cc2)CC1	?	/	-6.4%	?	79.4µM*
CCc1ccc(N(C(=O)c2snc(C(N)=O)c2N)C(C(=O)NC2CCCC2)c2ccncc2)cc1 (stereo not drawn)	-11.2%	/	17.4%	1.4%	12.8%
CC[C@H](C)C(=O)O[C@H]1C[C@@H](C)C=C2C=C[C@H](C)[C@H](CC[C@@H]3C[C@@H](O)CC(=O)O3)[C@H]21	-21.8%	-13.3%	11.3%	-15.8%	15.8µM*!
CC(=O)c1n[nH]nc1NC(=O)c1ccccc1	50.1µM*	/	5.6%	20µM*	50.1µM*
Cc1ccsc1CN(C)Cc1nc(C2CC2)no1	1.0%	3.2%	29.7%	-9.1%	11.5%
CCCn1c(C)nc2cc(Cl)c(N3CCN(c4nc(-c5ccc(C)cc5)cs4)CC3)cc21	-3.5%	-2.8%	-3.7%	-30.7%	/
Cc1csc(NC(=O)CNS(=O)(=O)c2cccs2)n1	-2.2%	-1.6%	4.7%	8.91µM*	47.2%[12.7 µM]
O=C(c1ccc(Cl)c([N+](=O)[O-])c1)N1CCN(Cc2ccc3c(c2)OCO3)CC1	-37.8%	-11.5%	-3.6%	-21.1%[57.1 µM]	-40.5%
N#Cc1c(NC(=S)NC(=O)c2ccccc2)sc2c1CCCC2	4.6%	-6.1%	8.2%	?	8.91µM*
C=CCn1c(C(C)NC(=O)c2ccccc2C)n[nH]c1=S (stereo not drawn)	-3.8%	-10.8%	43.9%	7.94µM*	20µM*
Cc1cc(C)nc(SCC(=O)N/N=C\c2sccc2C)n1	-0.3%	?	25.1%	-9.3%	9.7%
Cc1cc(C)nc(SCC(=O)c2ccc([N+](=O)[O-])cc2)n1	-36.0%	-11.9%	-32.7%	79.4µM*	?
COc1ccc(NS(=O)(=O)c2cc([N+](=O)[O-])ccc2N/N=C/c2c(C)[nH]c3ccccc23)cc1	/	/	-20.3%	-26.0%	/
Cc1cc(C)cc(NC(=O)COc2coc(CN3CCc4ccccc43)cc2=O)c1	?	-19.9%	22.3%	-31.0%	50.1µM*
CC(C)c1ccc(Nc2c(-c3ccccn3)nc3ccccn23)cc1	22.4µM*	/	?	31.6µM*	?
COc1ccc(CN2CCN(c3ccccn3)CC2)c(OC)c1	79.4µM*	0.0%	?	1.58µM*	?
O=C(NCc1ccccc1Cl)c1ccc(Br)o1	-9.5%	10.2%	38.1%	6.3%	8.8%
CC(=O)Nc1ccc(S(=O)(=O)Nc2ccc3c(c2)OCO3)cc1	-3.6%	/	15.9%	-6.1%	8.8%
Cc1ccc(C(=O)Nc2ncccc2C)cc1S(=O)(=O)N1CCCCC1	-4.4%	11.5%	21.3%	-14.5%	-9.3%
Cc1cc(OC(=O)c2ccccc2C(F)(F)F)c([N+](=O)[O-])c(=O)[nH]1	?	3.5%	51.9%	-26.2%	?
Cc1nc2nc(SCC(=O)c3ccc([N+](=O)[O-])cc3)[nH]c2cc1Br	4.2%	8.1%	0.4%	?	20µM*
Cc1csc(C(C)N(C)C(=O)c2ccc(OC3CCN(Cc4ccccn4)CC3)cc2)n1 (stereo not drawn)	?	/	7.8%	-24.3%	70.8µM*
